Sampled rows, rich in hits. Any-hit rate of the full collection: about 3.6%.
Pf apPOL block: Pf-apPOL DNA polymerase inhibition; hit rate 0.25% among 210,000; inhibition, % at 10 µM; Recombinant Pf-apPOL, molecular beacon fluorescence, 1.5 h
mHTT CaM bind: mHTT-calmodulin interaction abrogation; P42858; AlphaScreen His-mHTT/GST-CaM binding, luminescence; inhibition, % at 15 µM; hit rate 3.6% among 190,000; AID 1671202
Target sequence (P42858 whole entry, looked up, change not shown): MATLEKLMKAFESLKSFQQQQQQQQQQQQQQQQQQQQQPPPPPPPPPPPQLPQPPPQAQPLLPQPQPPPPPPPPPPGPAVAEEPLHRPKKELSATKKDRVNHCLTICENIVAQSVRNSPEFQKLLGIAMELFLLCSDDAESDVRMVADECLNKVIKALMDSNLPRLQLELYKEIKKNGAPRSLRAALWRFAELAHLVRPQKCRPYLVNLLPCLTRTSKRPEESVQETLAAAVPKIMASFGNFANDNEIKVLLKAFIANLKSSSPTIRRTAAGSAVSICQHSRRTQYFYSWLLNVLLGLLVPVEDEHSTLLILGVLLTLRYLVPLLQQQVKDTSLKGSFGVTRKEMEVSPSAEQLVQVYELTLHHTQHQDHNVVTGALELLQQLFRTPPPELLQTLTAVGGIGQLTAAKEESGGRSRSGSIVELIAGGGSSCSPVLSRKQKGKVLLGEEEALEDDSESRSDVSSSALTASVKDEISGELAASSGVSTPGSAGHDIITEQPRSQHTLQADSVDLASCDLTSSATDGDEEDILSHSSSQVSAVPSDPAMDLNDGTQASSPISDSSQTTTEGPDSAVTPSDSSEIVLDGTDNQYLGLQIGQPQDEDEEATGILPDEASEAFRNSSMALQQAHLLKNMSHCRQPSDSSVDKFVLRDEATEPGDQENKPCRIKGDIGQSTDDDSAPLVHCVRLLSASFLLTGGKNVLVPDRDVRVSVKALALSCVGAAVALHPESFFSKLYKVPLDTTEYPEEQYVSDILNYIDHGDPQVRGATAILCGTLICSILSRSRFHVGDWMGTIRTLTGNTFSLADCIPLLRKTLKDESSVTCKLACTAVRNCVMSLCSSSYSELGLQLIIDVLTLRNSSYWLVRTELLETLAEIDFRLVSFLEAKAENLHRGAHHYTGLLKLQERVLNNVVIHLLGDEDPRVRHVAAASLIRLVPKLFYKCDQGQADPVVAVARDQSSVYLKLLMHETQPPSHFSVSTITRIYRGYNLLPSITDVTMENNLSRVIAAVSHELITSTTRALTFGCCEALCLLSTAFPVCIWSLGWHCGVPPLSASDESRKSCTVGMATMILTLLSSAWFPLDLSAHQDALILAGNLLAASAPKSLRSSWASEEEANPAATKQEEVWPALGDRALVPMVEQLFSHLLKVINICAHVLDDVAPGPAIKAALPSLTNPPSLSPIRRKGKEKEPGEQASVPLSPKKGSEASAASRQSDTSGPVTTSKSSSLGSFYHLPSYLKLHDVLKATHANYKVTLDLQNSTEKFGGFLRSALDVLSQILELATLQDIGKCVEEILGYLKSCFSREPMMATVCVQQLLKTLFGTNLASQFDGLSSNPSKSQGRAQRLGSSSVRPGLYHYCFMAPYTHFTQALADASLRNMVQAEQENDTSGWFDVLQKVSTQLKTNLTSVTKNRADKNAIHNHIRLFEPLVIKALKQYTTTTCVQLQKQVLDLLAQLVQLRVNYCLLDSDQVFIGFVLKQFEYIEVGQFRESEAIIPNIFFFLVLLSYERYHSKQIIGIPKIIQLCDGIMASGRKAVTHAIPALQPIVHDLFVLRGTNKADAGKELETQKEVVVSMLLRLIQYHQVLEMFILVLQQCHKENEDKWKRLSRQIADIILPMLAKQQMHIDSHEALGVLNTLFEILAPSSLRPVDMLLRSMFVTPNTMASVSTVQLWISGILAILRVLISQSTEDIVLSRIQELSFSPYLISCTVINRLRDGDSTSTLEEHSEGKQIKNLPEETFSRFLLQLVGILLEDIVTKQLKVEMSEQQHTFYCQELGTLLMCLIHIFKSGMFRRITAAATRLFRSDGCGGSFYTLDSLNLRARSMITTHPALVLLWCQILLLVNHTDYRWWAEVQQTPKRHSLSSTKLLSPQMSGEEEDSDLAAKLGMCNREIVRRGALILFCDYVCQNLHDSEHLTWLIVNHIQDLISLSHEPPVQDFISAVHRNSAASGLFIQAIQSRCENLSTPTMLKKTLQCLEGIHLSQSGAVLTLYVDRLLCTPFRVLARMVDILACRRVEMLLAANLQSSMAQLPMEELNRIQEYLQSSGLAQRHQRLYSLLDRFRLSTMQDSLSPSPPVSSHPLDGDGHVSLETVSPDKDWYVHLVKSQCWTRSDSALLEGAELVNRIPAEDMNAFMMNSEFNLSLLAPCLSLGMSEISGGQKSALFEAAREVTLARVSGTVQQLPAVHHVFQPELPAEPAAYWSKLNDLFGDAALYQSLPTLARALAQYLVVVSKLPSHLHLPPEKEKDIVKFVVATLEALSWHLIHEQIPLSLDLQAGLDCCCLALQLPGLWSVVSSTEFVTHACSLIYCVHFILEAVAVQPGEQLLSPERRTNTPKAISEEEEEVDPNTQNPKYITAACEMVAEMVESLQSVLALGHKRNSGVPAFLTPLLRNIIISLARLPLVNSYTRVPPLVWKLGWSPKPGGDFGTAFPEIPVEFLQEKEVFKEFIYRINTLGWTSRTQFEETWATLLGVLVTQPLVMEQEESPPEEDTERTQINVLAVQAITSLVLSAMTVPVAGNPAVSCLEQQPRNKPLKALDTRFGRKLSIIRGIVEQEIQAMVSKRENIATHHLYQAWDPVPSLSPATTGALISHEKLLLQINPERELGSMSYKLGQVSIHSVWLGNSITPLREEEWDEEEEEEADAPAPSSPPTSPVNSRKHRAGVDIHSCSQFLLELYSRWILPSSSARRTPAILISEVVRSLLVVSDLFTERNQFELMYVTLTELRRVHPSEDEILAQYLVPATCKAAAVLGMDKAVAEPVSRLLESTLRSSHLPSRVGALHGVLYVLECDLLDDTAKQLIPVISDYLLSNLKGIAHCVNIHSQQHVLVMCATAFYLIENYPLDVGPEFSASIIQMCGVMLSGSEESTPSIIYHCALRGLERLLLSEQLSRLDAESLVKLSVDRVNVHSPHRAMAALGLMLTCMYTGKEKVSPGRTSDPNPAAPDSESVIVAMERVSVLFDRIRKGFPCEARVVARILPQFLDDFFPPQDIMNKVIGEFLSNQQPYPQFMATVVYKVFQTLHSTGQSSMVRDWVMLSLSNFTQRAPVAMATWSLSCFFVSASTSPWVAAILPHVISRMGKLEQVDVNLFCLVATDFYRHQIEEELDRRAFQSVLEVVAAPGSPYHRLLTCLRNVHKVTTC
Numbers stand for hits; – = inactive; · = not tested or not shown. Rule as the data show it: active = inhibition above about 50%; inactive = the rest.

SMILES	Pf apPOL block	mHTT CaM bind
COc1ccc(C(=O)N=C2C=C(C)C(=O)C(C)=C2)cc1	–	–
Cc1ccc(-c2ccc(CN3C(CC(C)C)C(=O)N(Cc4cn(Cc5ccco5)nn4)CCS3(=O)=O)cc2)cc1 (stereo unspecified)	–	–
Cc1cccc(C)c1NC1=NC(=S)N(c2cccc(O)c2)C12CCC(C(C)(C)C)CC2 (stereo unspecified)	–	56
CCn1cc2c3c(cccc31)CN(C(=O)COc1ccc(F)cc1)CC2	–	74
O=C1/C(=C/c2cc([N+](=O)[O-])ccc2Cl)Sc2ccccc21	–	–
O=C(Cc1ccccc1F)N1CCC(COc2ccccc2C(=O)N2CCCCC2)CC1	71	–
COc1ccc(-c2nnc3n2CCN(C(=O)C2CCCN2)C3)cc1 (stereo unspecified)	–	–
CNc1ncnc2c1C(c1cccc([N+](=O)[O-])c1)c1c(NC)ncnc1O2	75	–
COCCN=C1Nc2ccccc2NC12CCCN(C(=O)Cc1ccsc1)C2 (stereo unspecified)	–	98
COc1ccc(-c2ncc3ccccn23)cc1OC	–	–
CCc1ccc(OCCNc2cc(N3CC(C)NC(C)C3)ccc2[N+](=O)[O-])cc1 (stereo unspecified)	–	100
O=C(Cc1ccc(Cl)cc1)N1CCN(c2nc(CN3CCOCC3)cs2)CC1	–	–
CC(C)(C)c1ccccc1NC(=O)c1ccc(Cl)cc1	–	–
CCCCC[C@@H](C)N1C[C@@H](COCc2ccccc2)Oc2cc(N3CC[C@@H](N(C)C)C3)ccc2S1(=O)=O	–	100
CC(=O)NC(c1ccco1)c1cc(Cl)c2cccnc2c1O (stereo unspecified)	–	100
CCc1cccc(NC(=O)C2CCN(c3cc(=O)n(C)c(=O)n3CC)CC2)c1	–	–
CN(C)c1ccc(N2CC(=O)SC2=NC#N)cc1	·	55.2
Cc1cc(C)c2c(=O)cc(C(F)(F)F)oc2c1[N+](=O)[O-]	–	–
Cc1ccc(S(=O)(=O)NCCC2CCN(C(=O)c3ccccc3)CC2)cc1	–	–
O=C(CCc1ccccc1)N1CCc2c(nc3cc(-c4ccccc4)[nH]n3c2=O)C1	–	72
O=[N+]([O-])c1ccc(N2CCCCC2)nc1	–	–
O=C1/C(=C/c2cccs2)CC/C1=C\c1cccs1	–	–
COc1cc(S(=O)(=O)n2cnc3cc(C)c(C)cc32)c(C)cc1C	–	–
COc1ccc(C(=O)Nc2ccc(F)cc2)cc1[N+](=O)[O-]	–	–
Cc1cccc(-c2nc(C3CCN(C(=O)COc4ccc(Cl)cc4)CC3)no2)c1	–	80
SMILES	Pf apPOL block	mHTT CaM bind
O=C1C2C(C(=O)N1c1ccc(Br)cc1)N1CCCN1C2c1ccccc1 (stereo unspecified)	–	–
Cc1c(C(=O)N2CCN(c3ccc(F)cc3)CC2)sc2nc(-c3ccccc3)cn12	–	–
O=C(Cc1ccc(F)cc1)N1CCCC(c2ccnc(Nc3ccccc3)n2)C1 (stereo unspecified)	–	96.2
Cc1[nH]nc2c1C(c1cccs1)C(C#N)=C(N)O2 (stereo unspecified)	–	–
N#Cc1cccc(NC(=O)c2ccncc2)c1	–	·
COc1ccc(-c2ccc(N(C)C)cc2)cc1[C@H]1[C@@H]2C=CCC[C@@]2(C)C(=O)N1Cc1ccccc1	–	73
O=C(c1ccc(F)cc1F)N1CCC(CCOc2ccc(F)cc2)CC1	–	–
CCOc1ccc(C(=O)Nc2sc3c(c2C(=O)NC)CCCC3)cc1	–	–
CCn1c(=O)c2c(ncn2C(C)C)n(-c2ccc(C)cc2)c1=O	–	–
O=C(Cc1nc(-c2ccccn2)n[nH]1)Nc1cc(F)ccc1F	–	95
COc1ccc(CC(=O)Nc2ccc(F)c(Cl)c2)cc1	–	–
O=C(NCc1ccncc1)/C(=C\c1cccnc1)NC(=O)c1ccccc1	–	–
O=S(=O)(O)c1cc(Br)ccc1I	–	·
CCc1ccc(S(=O)(=O)NCCC2CCN(C(=O)c3ccccc3)CC2)cc1	–	–
COCC(=O)N1CCCC2(C1)Nc1ccccc1NC2=NC(C)(C)C (stereo unspecified)	–	64.0
O=C(c1ccc(-c2cncnc2)nc1)N1CCN(c2ccccc2Cl)CC1	–	–
COc1cc(OC)c2c(-c3ccccc3)cc(=O)oc2c1C(CC(=O)N1CCOCC1)c1ccc2c(c1)OCO2 (stereo unspecified)	–	–
Clc1ccc(-c2nc(-c3cccc(-c4ccn[nH]4)c3)no2)cc1	–	–
N#Cc1c(N)nc(SCC(=O)c2ccccc2)c(C#N)c1-c1ccc(O)cc1	–	62.0
CCN(CC)c1ccc(Nc2nc(-c3c(C)nc4ccccn34)cs2)cc1	64	97
COc1ccc(OC)c(CN2CCc3nc(N4CCN(c5ncccn5)CC4)ncc3C2)c1	–	99
CNC(=O)c1sc(-n2cccc2)nc1C(C)C	–	–
O=S(=O)(Nc1ccc(F)cc1)c1ccc2[nH]c3c(c2c1)CCCC3	–	98
CCc1ccccc1NC(=O)N1CCCC1c1ccccc1F (stereo unspecified)	–	–
COc1cc(C(=O)N2N=C(c3ccccc3)CC2c2ccc(N(C)C)cc2)cc(OC)c1OC (stereo unspecified)	–	97
SMILES	Pf apPOL block	mHTT CaM bind
COc1cc(/C=C2\SC(=N)N(c3ccc(F)cc3)C2=O)ccc1O	–	–
O=C(NCc1ccccc1)Nc1cccc(-c2ccc(N3CCCC3)nn2)c1	–	84.6
COc1ccc(-c2cc3ccc(OC(=O)C(C)C)cc3oc2=O)c(OC)c1	–	78
COc1ccc(NCc2ccc(OC)c(OC)c2)cc1	–	–
O=C(c1cccc(F)c1)N1CCCC(c2ccnc(-c3ccc(F)cc3)n2)C1 (stereo unspecified)	–	54
CCNC(=O)C1Cc2ccccc2N2CCN(c3cc(Cl)ccc3OC)CC12 (stereo unspecified)	–	–
CCC(=O)NCc1c(C)nc2sc(CC)nn12	–	–
O=[N+]([O-])/C=C/c1ccc(-c2ccc(Br)cc2)o1	–	51.1
CC1(C)CC(=O)C2=C(C1)OC(N)=C(C#N)C2c1cn(-c2ccccc2)nc1-c1ccccc1 (stereo unspecified)	–	76
COc1cccc(C(=O)N2CCC(CCOc3ccccc3)CC2)c1	–	–
CC(C)CC(NC(=O)C(C)Nc1c2ccccc2nc2ccccc12)C(=O)O (stereo unspecified)	–	65
CCOc1ccc(N2C(=O)CSC2c2cccc([N+](=O)[O-])c2)cc1 (stereo unspecified)	–	–
O=C1[C@H]2CCC=C[C@H]2[C@H](c2cccc(Br)c2)N1Cc1ccccc1	–	65.9

Source: PubChem (University of Kansas High Throughput Screening Laboratory)
